NF-kB neuron act: NF-kB expression increase, human neuronal cells. NF-kB reporter expression; active compounds read high. fold change at 12.5 µM. actives 1.6% (n = 190,000); in the data active means fold change above about 3.3
hcDAF-12 act: activates DAF-12 receptor from parasite H. contortus; HEK293 hcDAF-12 lit1-tk-luc reporter, luminescence; 0% DMSO, 100% Δ7-dafachronic acid; activation, % at 6.8 µM; actives 1.4% (n = 370,000);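 active means activation above the mean of all tested compounds plus 3 SD, cut at about 5.5% in these data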;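 further: 100% = response to 3 µM Δ7-dafachronic acid high control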
ssDAF12 agonist: activators of S. stercoralis DAF-12 nuclear receptor; HEK293 ssDAF-12/GRIP1 lit1-tk-luc reporter, luminescence; % of 3 µM dafachronic acid response; activation, % at 6.8 µM; actives 1% (n = 370,000); AID 652126;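 active means activation above the mean over all tested compounds plus 3 SD, cut at about 0.9% in these data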;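 further: 0% = DMSO-only wells and 100% = 3 µM delta7-dafachronic acid wells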
hgDAF12 agonist: agonists of H. glycines DAF-12 nuclear receptor. actives 1.8% (n = 370,000). activation, % at 6.8 µM. HEK293 GAL4-hgDAF12 UAS-luciferase reporter, agonist luminescence; normalized to butyrate control. AID 687014;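 active means activation above a cutoff set at the mean of all screened compounds plus 3 SD, cut at about 10% in these data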;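 further: 0% = DMSO wells and 100% = sodium butyrate wells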
APP 5'UTR act: APP 5'UTR luciferase reporter activation; SH-SY5Y APP 5'UTR luciferase reporter, luminescence; zero percent = DMSO vehicle wells; activation, % at 2 µM; actives 1% (n = 190,000);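 active means activation above a set limit, based on mean plus 3 SD of controls, cut at about 140% in these data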
hgDAF12 ag: confirmation of H. glycines DAF-12 agonists | shares compounds with hgDAF12 agonist | HEK293 GAL4-hgDAF12 luciferase reporter, agonist mode; percent of butyrate response | activation, % at 6.8 µM | actives 80% (n = 3,300) | AID 743050;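 active means mean activation over triplicate wells above the hit cutoff derived from the earlier primary screen, cut at about 11% in these data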;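 further: 0% = DMSO low control and 100% = 2 mM sodium butyrate high control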
LXR ag 2: LXR-beta agonism as DAF-12 counter-screen. activation, % at 6.8 µM. 3,300 tested, under 10 active. shares compounds with hgDAF12 agonist. HEK293 Gal4-LXR luciferase reporter, 24 h;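 active means mean activation of the triplicate above a set limit carried over from the primary screen, none filed active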
Target sequence (P55055 whole entry, looked up, the tested form may be a part): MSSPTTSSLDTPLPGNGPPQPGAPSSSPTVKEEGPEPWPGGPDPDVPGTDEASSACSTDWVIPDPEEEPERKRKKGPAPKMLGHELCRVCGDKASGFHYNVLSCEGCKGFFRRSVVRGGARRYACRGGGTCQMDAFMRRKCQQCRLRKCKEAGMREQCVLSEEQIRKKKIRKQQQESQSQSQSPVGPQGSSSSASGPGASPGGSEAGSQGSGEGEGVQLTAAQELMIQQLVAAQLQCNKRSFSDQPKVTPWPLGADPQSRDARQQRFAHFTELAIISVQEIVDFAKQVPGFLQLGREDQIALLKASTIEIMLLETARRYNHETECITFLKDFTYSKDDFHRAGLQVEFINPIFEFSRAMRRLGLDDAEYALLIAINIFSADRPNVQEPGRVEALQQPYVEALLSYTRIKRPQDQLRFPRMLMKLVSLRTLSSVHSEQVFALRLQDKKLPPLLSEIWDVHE
Numbers without * were called inactive. Compounds with a hit are over-represented: about 3.4% of the library has one in this group of screens.

CCc1ccc(NC(=O)c2cnn(-c3ccccc3)c2C)cc1 was read as NF-kB neuron act 5.9*, hcDAF-12 act 5, ssDAF12 agonist 1.1*, hgDAF12 agonist 15*, APP 5'UTR act 155*, hgDAF12 ag 19* and LXR ag 2 1.
For COc1ccccc1-c1cc(C(=O)N2CCOCC2)no1 the results were hcDAF-12 act 3, ssDAF12 agonist 0, hgDAF12 agonist 17*, hgDAF12 ag 12* and LXR ag 2 0.
Screening Cn1c(NC(=O)CCC2CCCCC2)cc(=O)n(C)c1=O returned NF-kB neuron act 3.8*, hcDAF-12 act 5, ssDAF12 agonist 0, hgDAF12 agonist 14*, APP 5'UTR act 131, hgDAF12 ag 12* and LXR ag 2 1.
C[C@H]1[C@H](NCc2cccnc2)CC[C@@]23CCCN2C(=O)CCC[C@@H]13 was read as hcDAF-12 act 0, ssDAF12 agonist -2 and hgDAF12 agonist 0.
`C=CCn1c(SCC(=O)c2ccc(F)cc2)nnc1-c1ccc(F)cc1` gave hcDAF-12 act -3, ssDAF12 agonist -1 and hgDAF12 agonist 3.
`COc1ccc(C2NN=C(c3ccc(C)cc3)S2)cc1OC` (configuration not stated) gave NF-kB neuron act 3.5*, hcDAF-12 act 3, ssDAF12 agonist 0, hgDAF12 agonist 18*, APP 5'UTR act 164*, hgDAF12 ag 18* and LXR ag 2 1.
Nc1ccc2nc(-c3ccccn3)[nH]c2c1 was read as NF-kB neuron act 0.59, hcDAF-12 act 1, ssDAF12 agonist -1, hgDAF12 agonist 6 and APP 5'UTR act 76.
Fc1ccc(Nc2nc3ccccc3s2)cc1 was read as NF-kB neuron act 3.3*, hcDAF-12 act 5, ssDAF12 agonist 0, hgDAF12 agonist 26*, APP 5'UTR act 107, hgDAF12 ag 12* and LXR ag 2 0.
Screening CCOC(=O)[C@]12CCCCC/C=C\1N(Cc1ccc(OC)cc1)C(=O)[C@H]2CC(=O)NCc1ccccc1 returned hcDAF-12 act -1, ssDAF12 agonist -2 and hgDAF12 agonist 3.
For Cc1ccc(-c2cn3cccnc3n2)cc1 the results were NF-kB neuron act 2.1, hcDAF-12 act 2, ssDAF12 agonist -1, hgDAF12 agonist 15*, APP 5'UTR act 48, hgDAF12 ag 11* and LXR ag 2 0.
`CN(C)CCN(C(=O)c1ccc(Br)s1)c1nc2cc3c(cc2s1)OCCO3` gave NF-kB neuron act 1, hcDAF-12 act 2, ssDAF12 agonist 0, hgDAF12 agonist 9 and APP 5'UTR act 22.
For COc1ccc(C(=O)c2ccc(Br)cc2)cc1 the results were NF-kB neuron act 1.9, hcDAF-12 act -1, ssDAF12 agonist -1, hgDAF12 agonist 3 and APP 5'UTR act 25.
For COc1ccc(/C=N/Nc2ccc([N+](=O)[O-])cc2)cc1O the results were hcDAF-12 act 3, ssDAF12 agonist 0, hgDAF12 agonist 17*, hgDAF12 ag 17* and LXR ag 2 1.
For O=C(Nc1ccc(CN2CCCCC2)cc1)Nc1ccccc1Cl the results were NF-kB neuron act 1.8, hcDAF-12 act 1, ssDAF12 agonist -1, hgDAF12 agonist 7 and APP 5'UTR act 42.
Screening O=S1(=O)c2c(cccc2N2CCSCC2)Oc2ccccc2CN1Cc1cn(Cc2cccc(F)c2)nn1 returned hcDAF-12 act -2, ssDAF12 agonist -1 and hgDAF12 agonist -1.
Screening COC(=O)c1ccc2nc(NC(=O)C(C)C)sc2c1 returned NF-kB neuron act 6*, hcDAF-12 act 2, ssDAF12 agonist 0, hgDAF12 agonist 14*, APP 5'UTR act 96, hgDAF12 ag 15* and LXR ag 2 1.
CCC[C@H]1[C@@H](NC(=O)Nc2ccc3c(c2)OCO3)CC[C@@]23CCCN2C(=O)CCC[C@@H]13 was read as hcDAF-12 act 2, ssDAF12 agonist -1 and hgDAF12 agonist 4.
`Cc1nn(-c2ccccc2)c2sc(C(=O)NC3CCCCCC3)cc12` gave hcDAF-12 act -3, ssDAF12 agonist -1 and hgDAF12 agonist 2.
For COc1ccc(CN2C(=O)N3Cc4ccc(C)cc4C3CS2(=O)=O)cc1 (configuration not stated) the results were hcDAF-12 act 0, ssDAF12 agonist -1 and hgDAF12 agonist 1.
Screening COc1cccc(OCC(C)CN2CCC(C(O)(c3ccccc3)c3ccccc3)CC2)c1 (configuration not stated) returned hcDAF-12 act 1, ssDAF12 agonist 0 and hgDAF12 agonist 1.
For C/C(=N\Nc1nccnc1Cl)c1ccc([N+](=O)[O-])cc1 the results were NF-kB neuron act 1.2, hcDAF-12 act 4, ssDAF12 agonist 1, hgDAF12 agonist 15*, APP 5'UTR act 21, hgDAF12 ag 2 and LXR ag 2 0.
CCOC(=O)c1ccc(NCc2nc3ccccc3[nH]2)cc1 was read as NF-kB neuron act 1.5, hcDAF-12 act 5, ssDAF12 agonist 0, hgDAF12 agonist 15*, APP 5'UTR act 63, hgDAF12 ag 5 and LXR ag 2 0.
For Cc1csc(NC(=O)COc2ccc3c(c2)CCC3)n1 the results were hcDAF-12 act 4, ssDAF12 agonist 0, hgDAF12 agonist 14*, hgDAF12 ag 17* and LXR ag 2 1.
`O=C(Nc1cccnc1)c1ccc(F)cc1` gave NF-kB neuron act 1.1, hcDAF-12 act -2, ssDAF12 agonist -1, hgDAF12 agonist 1 and APP 5'UTR act 3.
CC(=O)Nc1ccc(-c2csc(NCc3ccco3)n2)cc1 was read as NF-kB neuron act 3.7*, hcDAF-12 act 2, ssDAF12 agonist -1, hgDAF12 agonist 15*, APP 5'UTR act 116, hgDAF12 ag 12* and LXR ag 2 0.
Screening Cc1ccc2c(Cl)c(C(=O)Nc3cccnc3)sc2c1 returned NF-kB neuron act 2.8, hcDAF-12 act 2, ssDAF12 agonist -1, hgDAF12 agonist 20*, APP 5'UTR act 169*, hgDAF12 ag 18* and LXR ag 2 1.
For Cc1ccc(NC(=O)/C=C/c2ccc([N+](=O)[O-])s2)c(C)c1 the results were NF-kB neuron act 1.7, hcDAF-12 act -2, ssDAF12 agonist -2, hgDAF12 agonist -9 and APP 5'UTR act -93.
For CCCCCn1nnnc1C1(C)CCSCC(=O)N1Cc1ccco1 (configuration not stated) the results were hcDAF-12 act -2, ssDAF12 agonist 0 and hgDAF12 agonist 1.
C=CCNc1nc(-c2ccc(Cl)cc2)cs1 was read as NF-kB neuron act 7.5*, hcDAF-12 act 4, ssDAF12 agonist 1, hgDAF12 agonist 14*, APP 5'UTR act 166*, hgDAF12 ag 15* and LXR ag 2 1.
Screening Cc1cc(N2CCN(C(=O)Oc3ccc(C(F)(F)F)cc3)CC2)c2ccccc2n1 returned hcDAF-12 act -5, ssDAF12 agonist -2 and hgDAF12 agonist -5.

Screens: PubChem, several laboratories
